Laboratory results as given in ChEMBL document CHEMBL3433997, “St. Jude Leishmania screening dataset” (2016).

Columns and labels:
Type in all cases: functional
[1] = molecular target: Solute carrier family 2, facilitated glucose transporter member 1 (Homo sapiens) (UniProt P11166); test: ST_JUDE_LEISH: Cytotoxicity at 2uM final concentration against transgenic Leishmania Mexicana promastigotes LmGLUT1 that are glucose transport deficient and complemented with the human glucose transporter GLUT1. Activity is measured by DNA content using SYBR green in vitro
[2] = molecular target: Hexose transporter 1 (Plasmodium falciparum) (UniProt O97467); test: ST_JUDE_LEISH: Cytotoxicity at 2uM final concentration against transgenic Leishmania Mexicana promastigotes LmPfHT that are glucose transport deficient and complemented with the Plasmodium falciparum hexose transporter. Activity is measured by DNA content using SYBR green in vitro
[3] = molecular target: Glucose transporter (Leishmania mexicana) (UniProt O61059); test: ST_JUDE_LEISH: Cytotoxicity at 2uM final concentration against transgenic Leishmania Mexicana promastigotes LmGT2 that are glucose transport deficient and complemented with the L. Mexicana glucose transporter 2. Activity is measured by DNA content using SYBR green in vitro

Solute carrier family 2, facilitated glucose transporter member 1 (Homo sapiens), sequence (P11166 whole entry): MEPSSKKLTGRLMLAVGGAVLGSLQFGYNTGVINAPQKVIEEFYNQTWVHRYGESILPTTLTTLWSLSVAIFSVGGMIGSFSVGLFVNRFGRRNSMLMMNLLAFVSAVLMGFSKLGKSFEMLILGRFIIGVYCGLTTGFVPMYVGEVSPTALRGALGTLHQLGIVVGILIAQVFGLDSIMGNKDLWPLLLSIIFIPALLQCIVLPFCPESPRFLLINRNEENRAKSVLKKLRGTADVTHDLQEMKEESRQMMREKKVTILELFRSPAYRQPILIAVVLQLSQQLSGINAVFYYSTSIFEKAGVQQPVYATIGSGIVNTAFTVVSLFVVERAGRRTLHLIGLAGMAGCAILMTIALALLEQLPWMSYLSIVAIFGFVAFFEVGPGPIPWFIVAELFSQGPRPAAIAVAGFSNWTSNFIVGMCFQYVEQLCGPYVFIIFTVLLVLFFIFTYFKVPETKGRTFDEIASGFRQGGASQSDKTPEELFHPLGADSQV

Structure (SMILES)	inhibition [1] [%]	inhibition [2] [%]	inhibition [3] [%]
COc1cc(OC)cc(C(=O)Nc2nc(-c3ccccn3)cs2)c1	7.32	14.4	7.57
Cc1ccc(Cn2ncc(N3CCCNCC3)c(Cl)c2=O)cc1NC(=O)Nc1ccc(-c2ccccc2)cc1	3.82	4.05	4.8
CS(=O)(=O)c1ccc(CCNCc2ccc(-c3ccc(CN(C(=O)c4cccc(C#N)c4)C4CCN(Cc5ccccc5)CC4)cc3)nc2)cc1	5.06	4.14	5.74
Fc1ccc2[nH]c(-c3ccc(-c4cccc(CN5CCN(c6ccncc6)CC5)c4)cc3)nc2c1	2.37	1.42	4.07
Cn1cncc1C(=O)NC1CCN(c2ccnc(Nc3ccc(F)cc3)n2)C1 (centres undefined)	0.07	-0.1	0.61
Cc1ccc(/C=C/C(=O)NCCCCCN2CCC(c3c[nH]c4ccccc34)CC2)cc1	5.46	5.57	3.18
c1ccc(CCNc2nc(NCC(c3ccccc3)c3ccccc3)c3nc[nH]c3n2)cc1	4.2	3.7	1.17
CNCCCn1c(N(C)C)nc2cc(-n3cnc4cc(-c5ccc(Cl)cc5)sc4c3=O)ccc21	3.3	3.48	3.76
COc1ccc2nc(C)cc(NC3Cc4ccccc4C3)c2c1	7.7	5.19	0.76
CCC[C@@H]([C@@H](CC1CCC(C)CC1)C(=O)N[C@@H](CCCCNC(=O)c1ccccn1)C(=O)Nc1nccs1)N(O)C=O (some centres undefined)	2.27	4.29	1.8
COc1ccc2ncc(F)c(CCN3CC(O)C(CNCc4ccc5ccccc5c4)C3)c2n1 (centres undefined)	15.5	16.6	6.63
CCN(CC)Cc1cc(Nc2c3ccc(Cl)cc3nc3cccc(OC)c23)ccc1O	7.41	11.1	5
COCCn1c(-c2nc(-c3ccc(F)cc3)cnc2N)nc2ccccc21	0.54	-2.08	-0.94
CC(C)NCc1cccc(-c2cccc(NC(=O)c3cccc(Cl)c3)c2)c1	-0.03	0.9	4.05
CC(C)CCCC(C)(C)NC[C@@H](O)[C@H](Cc1ccccc1)NC(=O)c1cccc(CCC2CC2)c1	3.16	4.54	4.06
CCCNCCc1ccc(NS(=O)(=O)c2cccc(-c3ccc(Cl)cc3)c2)cc1	1.93	0.61	1.01
FC(F)(F)c1ccc2[nH]c(-c3ccc(-c4ccc(CNCC5CCCO5)cc4)cc3)nc2c1 (centres undefined)	3.49	2.61	1.84
O=C(NOCCCCOc1ccc(Cl)c(Cl)c1)c1ccccc1	-2.66	-2.61	-1.29
